# In PubChem BioAssay AID1159580 (chemical genetic matrix, 2015):
# Hit rate of the full screen: of about 5,500 compounds, about 2,000 (36%) were called active. Not shown: some 18% with an inconclusive outcome. This is one part of the list. Values without a mark were called inactive. No stated cut-off is given here; in the data, active means normalized growth mostly below about 0.91 (no sharp cut-off); inconclusive means no clear call, values can overlap the other calls; inactive means mostly above about 0.92.
# Assay: chemical genetic growth profiling, strain panel (AID 1159580);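 further: tested at 20 µM; growth read once vehicle control cultures reached saturation at 30 °C; 1 = growth at the plate median or of vehicle wells; lower values mean less growth of the strain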
# Settings: growth OD
smiles,measurement,setting,value
CC(C(=O)O)c1ccc(-c2ccccc2)c(F)c1 (configuration not stated),normalized growth,"S. cerevisiae deletion strains, locus YJR043C, strain POL32, hits give low values",0.979
same,normalized growth,"S. cerevisiae deletion strains, locus YJR066W, strain TOR1, hits give low values",0.762 (active)
same,normalized growth,"S. cerevisiae deletion strains, locus YJR075W, strain HOC1, hits give low values",0.978
same,normalized growth,"S. cerevisiae deletion strains, locus YKL009W, strain mrt4, hits give low values",0.899
same,normalized growth,"S. cerevisiae deletion strains, locus YKL068W, hits give low values",0.912 (active)
same,normalized growth,"S. cerevisiae deletion strains, locus YKL085W, strain MDH1 (second series), hits give low values",0.919 (active)
same,normalized growth,"S. cerevisiae deletion strains, locus YKL085W, strain MDH1, hits give low values",0.919 (active)
same,normalized growth,"S. cerevisiae deletion strains, locus YKL160W, strain elf1, hits give low values",1.03
same,normalized growth,"S. cerevisiae deletion strains, locus YKR001C, strain vps1, hits give low values",0.827 (active)
same,normalized growth,"S. cerevisiae deletion strains, locus YKR026C, strain gcn3, hits give low values",0.977
same,normalized growth,"S. cerevisiae deletion strains, locus YKR091W, strain srl3, hits give low values",0.988
same,normalized growth,"S. cerevisiae deletion strains, locus YLL001W, strain dnm1, hits give low values",1.02
same,normalized growth,"S. cerevisiae deletion strains, locus YLL026W, hits give low values",0.987
same,normalized growth,"S. cerevisiae deletion strains, locus YLL041C, strain sdh2, hits give low values",0.97
same,normalized growth,"S. cerevisiae deletion strains, locus YLR027C, strain aat2, hits give low values",0.976
same,normalized growth,"S. cerevisiae deletion strains, locus YLR039C, strain RIC1, hits give low values",0.79
same,normalized growth,"S. cerevisiae deletion strains, locus YLR058C, strain SHM2, hits give low values",0.99
same,normalized growth,"S. cerevisiae deletion strains, locus YLR102C, strain apc9, hits give low values",0.954
same,normalized growth,"S. cerevisiae deletion strains, locus YLR113W, strain HOG1, hits give low values",0.62 (active)
same,normalized growth,"S. cerevisiae deletion strains, locus YLR221C, strain rsa3, hits give low values",1
same,normalized growth,"S. cerevisiae deletion strains, locus YLR258W, strain gsy2, hits give low values",0.983
same,normalized growth,"S. cerevisiae deletion strains, locus YLR262C, strain YPT6 (second series), hits give low values",0.846 (active)
same,normalized growth,"S. cerevisiae deletion strains, locus YLR262C, strain YPT6, hits give low values",0.773
same,normalized growth,"S. cerevisiae deletion strains, locus YLR268W, strain sec22, hits give low values",0.955
same,normalized growth,"S. cerevisiae deletion strains, locus YLR320W, strain mms22, hits give low values",1.05
same,normalized growth,"S. cerevisiae deletion strains, locus YLR330W, strain CHS5, hits give low values",0.969
same,normalized growth,"S. cerevisiae deletion strains, locus YLR342W, strain FKS1 (second series), hits give low values",0.936
same,normalized growth,"S. cerevisiae deletion strains, locus YLR342W, strain FKS1, hits give low values",0.984
same,normalized growth,"S. cerevisiae deletion strains, locus YLR357W, strain rsc2, hits give low values",1.01
same,normalized growth,"S. cerevisiae deletion strains, locus YLR370C, strain arc18, hits give low values",0.989
same,normalized growth,"S. cerevisiae deletion strains, locus YLR371W, strain rom2, hits give low values",0.996
same,normalized growth,"S. cerevisiae deletion strains, locus YLR384C, strain iki3, hits give low values",1.01
same,normalized growth,"S. cerevisiae deletion strains, locus YLR418C, strain cdc73, hits give low values",1.01
same,normalized growth,"S. cerevisiae deletion strains, locus YML016C, strain PPZ1, hits give low values",0.981
same,normalized growth,"S. cerevisiae deletion strains, locus YML032C, strain rad52, hits give low values",0.951
same,normalized growth,"S. cerevisiae deletion strains, locus YML120C, strain ndi1, hits give low values",0.996
same,normalized growth,"S. cerevisiae deletion strains, locus YML124C, strain tub3, hits give low values",0.96
same,normalized growth,"S. cerevisiae deletion strains, locus YMR058W, strain fet3, hits give low values",0.994
same,normalized growth,"S. cerevisiae deletion strains, locus YMR078C, strain ctf18, hits give low values",0.94
same,normalized growth,"S. cerevisiae deletion strains, locus YMR125W, strain sto1, hits give low values",1
same,normalized growth,"S. cerevisiae deletion strains, locus YMR129W, hits give low values",0.968
same,normalized growth,"S. cerevisiae deletion strains, locus YMR205C, strain PFK2, hits give low values",1.03
same,normalized growth,"S. cerevisiae deletion strains, locus YMR223W, strain ubp8, hits give low values",1.02
same,normalized growth,"S. cerevisiae deletion strains, locus YMR231W, strain pep5, hits give low values",0.969
same,normalized growth,"S. cerevisiae deletion strains, locus YMR307W, strain GAS1, hits give low values",0.938
same,normalized growth,"S. cerevisiae deletion strains, locus YNL067W, strain RPL9B, hits give low values",0.974
same,normalized growth,"S. cerevisiae deletion strains, locus YNL071W, strain lat1, hits give low values",0.985
same,normalized growth,"S. cerevisiae deletion strains, locus YNL183C, strain NPR1, hits give low values",0.783 (active)
same,normalized growth,"S. cerevisiae deletion strains, locus YNL209W, strain ssb2, hits give low values",1.01
same,normalized growth,"S. cerevisiae deletion strains, locus YNL233W, strain BNI4, hits give low values",0.991
same,normalized growth,"S. cerevisiae deletion strains, locus YNL248C, strain rpa49, hits give low values",0.817 (active)
same,normalized growth,"S. cerevisiae deletion strains, locus YNL250W, strain rad50, hits give low values",0.908
same,normalized growth,"S. cerevisiae deletion strains, locus YNL271C, strain bni1, hits give low values",0.888 (active)
same,normalized growth,"S. cerevisiae deletion strains, locus YNL298W, strain CLA4, hits give low values",0.792 (active)
same,normalized growth,"S. cerevisiae deletion strains, locus YNL307C, strain MCK1, hits give low values",0.947
same,normalized growth,"S. cerevisiae deletion strains, locus YNL322C, strain KRE1 (second series), hits give low values",0.964
same,normalized growth,"S. cerevisiae deletion strains, locus YNL322C, strain KRE1, hits give low values",0.975
same,normalized growth,"S. cerevisiae deletion strains, locus YNR049C, strain mso1, hits give low values",0.981
same,normalized growth,"S. cerevisiae deletion strains, locus YNR052C, strain pop2, hits give low values",0.952
same,normalized growth,"S. cerevisiae deletion strains, locus YOL012C, strain htz1",1.06
same,normalized growth,"S. cerevisiae deletion strains, locus YOL147C, strain pex11, hits give low values",0.969
same,normalized growth,"S. cerevisiae deletion strains, locus YOR001W, strain rrp6, hits give low values",0.95
same,normalized growth,"S. cerevisiae deletion strains, locus YOR061W, strain CKA2, hits give low values",0.973
same,normalized growth,"S. cerevisiae deletion strains, locus YOR069W, strain VPS5, hits give low values",0.994
same,normalized growth,"S. cerevisiae deletion strains, locus YOR070C, strain gyp1, hits give low values",1
same,normalized growth,"S. cerevisiae deletion strains, locus YOR080W, strain dia2, hits give low values",1.01
same,normalized growth,"S. cerevisiae deletion strains, locus YOR083W, strain WHI5, hits give low values",1.03
same,normalized growth,"S. cerevisiae deletion strains, locus YOR106W, strain vam3, hits give low values",0.994
same,normalized growth,"S. cerevisiae deletion strains, locus YOR136W, strain idh2, hits give low values",0.989
same,normalized growth,"S. cerevisiae deletion strains, locus YOR144C, strain elg1, hits give low values",0.965
same,normalized growth,"S. cerevisiae deletion strains, locus YOR184W, strain ser1, hits give low values",0.972
same,normalized growth,"S. cerevisiae deletion strains, locus YOR231W, strain MKK1, hits give low values",0.732 (active)
same,normalized growth,"S. cerevisiae deletion strains, locus YOR265W, strain rbl2, hits give low values",1
same,normalized growth,"S. cerevisiae deletion strains, locus YOR270C, strain vph1, hits give low values",1.05
same,normalized growth,"S. cerevisiae deletion strains, locus YOR290C, strain snf2, hits give low values",0.97
same,normalized growth,"S. cerevisiae deletion strains, locus YOR316C, strain cot1, hits give low values",0.965
same,normalized growth,"S. cerevisiae deletion strains, locus YPL051W, strain arl3, hits give low values",0.981
same,normalized growth,"S. cerevisiae deletion strains, locus YPL078C, strain atp4, hits give low values",1
same,normalized growth,"S. cerevisiae deletion strains, locus YPL106C, strain sse1, hits give low values",1.05
same,normalized growth,"S. cerevisiae deletion strains, locus YPL240C, strain hsp82, hits give low values",0.985
same,normalized growth,"S. cerevisiae deletion strains, locus YPL256C, strain CLN2, hits give low values",0.736 (active)
same,normalized growth,"S. cerevisiae deletion strains, locus YPR119W, strain clb2, hits give low values",0.95
same,normalized growth,"S. cerevisiae deletion strains, locus YPR141C, strain kar3, hits give low values",0.913 (active)
same,normalized growth,"S. cerevisiae deletion strains, locus YPR163C, strain tif3, hits give low values",0.957
same,normalized growth,"S. cerevisiae deletion strains, locus YPR167C, strain met16, hits give low values",0.962
same,normalized growth,"S. cerevisiae deletion strains, strain wtn01, hits give low values",0.971
same,normalized growth,"S. cerevisiae strains, strain wild type, hits give low values",0.968
